Measurements reported in PubChem BioAssay (Tox21).
Inconclusive results are not listed. The source made the active and inactive calls. Unless noted, the call rests on the fitted dose curve; in most records, active means well fitted curve in the direction sought with a large enough effect in the repeat runs; inconclusive means weak or mixed curves; inactive means no such curve, though single readings can be large; an effect the other way counts as inactive or inconclusive.

Tests used:
[1] = qHTS assay to identify small molecule agonists of H2AX (AID 1224845; active means well fitted activation curve with a large enough effect in the signal ratio in the repeat runs, not every such curve was filed as active; the % refers to the signal ratio)
In short: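 Wild-type CHO-K1 cells, plated overnight, exposed 3hr at 37C to 15 concentrations (0.76% DMSO final). Lysed, then HTRF anti-pH2AX (S139) cryptate and anti-H2AX-d2 antibodies, 24 hr room temperature; 665/620 nm emission read.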

[2] = qHTS assay to identify small molecule agonists of the hypoxia (HIF-1) signaling pathway (AID 1224846; active means well fitted activation curve with a large enough effect in the signal ratio in the repeat runs, not every such curve was filed as active; the % refers to the signal ratio)
In short: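 HRE-bla ME-180 beta-lactamase reporter cells in medium with 0.5% dialyzed FBS, pre-incubated 5 h then exposed to compounds 17 h at 37C, 5% CO2; reporter induction read with CCF4-AM FRET substrate.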

[3] = qHTS assay to identify small molecule agonists of H2AX - cell viability counter screen (AID 1224847; calls by dose curve; further: top concentration of the series differs between compounds; nearly all actives have a fitted effect of over 30% in size)
In short: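 CHO-K1 cells plated overnight at 37C, then exposed 3 h at 37C to compounds at 15 concentrations (0.76% DMSO final). Viability by CellTiter-Glo luminescence after 30 min at room temperature.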

[4] = A CellTox Green Cytotoxicity Assay to monitor cytotoxicity in HEK293 cells - 0 hour (AID 1224869); further: nearly all actives have a fitted effect of over 50% in size
In short: (§1)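 HEK293 cells, 600/well, were preincubated 5 hours and then exposed to compounds at 37 C for up to 40 hours. A cell-impermeant cyanine dye staining dead-cell DNA was read by fluorescence at 0, 8, 16, 24, 32 and 40 h time points.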

[5] = A CellTox Green Cytotoxicity Assay to monitor cytotoxicity in HEK293 cells - 40 hour (AID 1224871); further: nearly all actives have a fitted effect of over 45% in size
In short: as §1

[6] = qHTS RealTime-Glo MT Cell Viability Assay in HepG2 cells - 24 hour (AID 1224867); further: nearly all actives have a fitted effect of over 50% in size
In short: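 Cells + NanoLuc/prosubstrate dispensed (600 cells/well) → 5 h at 37 C/5% CO2 → compounds in DMSO transferred → 40 h incubation at 37 C, luminescence read at 0, 8, 16, 24, 32, 40 h.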

[7] = qHTS RealTime-Glo MT Cell Viability Assay in HepG2 cells - 40 hour (AID 1224870); further: nearly all actives have a fitted effect of over 50% in size
In short: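 HepG2 cells (600/well) mixed with RealTime-Glo MT reagent, settled 5 h at 37 C/5% CO2 before compound addition. Nonlytic NanoLuc luminescence from viable-cell prosubstrate reduction read repeatedly during 40 h treatment at 37 C.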

[8] = qHTS RealTime-Glo MT Cell Viability Assay in HEK293 cells - 32 hour (AID 1224868); further: nearly all actives have a fitted effect of over 50% in size; further: potency means the concentration at half of the fitted maximal effect
In short: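 Tox21 10K qHTS, HEK293, 600 cells/well, RealTime-Glo reagent co-dispensed with cells; 5 h preincubation, compound by pintool, 37 C, luminescence at 0–40 h.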

[9] = qHTS assay to identify small molecule agonists of the estrogen related receptor (ERR) signaling pathway from Tox21 library (AID 1224849; calls by dose curve; further: nearly all actives have a fitted effect of over 15% in size); details: ERR reporter cell line, ONE-Glo luciferase, 18 h; at 92.4 µM (top of the series) unless noted
In short: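 ERR reporter cells (NTP line) pre-incubated 6 hours at 37 C, then exposed to compounds for 18 hours at 37 C. ONE-Glo luciferase luminescence was read after 30 minutes at room temperature.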

[10] = qHTS assay to identify small molecule antagonists of the estrogen related receptor (ERR) signaling pathway from Tox21 library (AID 1224848); further: nearly all actives have a fitted effect of over 50% in size
In short: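 Luminescent reporter read-out (ONE-Glo) from NTP's ERR cell line after 18 h treatment at 37 C with DMSO-dissolved Tox21 compounds; cells pre-plated 6 h beforehand at 2,000 per well.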
On the % scale 0 is the no-effect control and ±100 the full control effect.

CCOC(=O)C1=C(C)NC(C)=C(C(=O)OC)C1c1cccc([N+](=O)[O-])c1 (stereo not drawn)
inactive: Potency [1] | outcome [2] | Potency [3] | Potency [4] | Potency [5]

O=C(O)c1cn(C2CC2)c2cc(Cl)c(F)cc2c1=O
inactive: Potency [1] | outcome [2] | Potency [3] | Potency [6] | Potency [7]

N#Cc1cc2ccccc2c2ccccc12
inactive: Potency [1] | outcome [2] | Potency [3] | Potency [6] | Potency [8] | Potency [4] | Potency [7] | Potency [5]

CCCC(=O)OCC
inactive: Potency [1] | outcome [2] | Potency [3] | Potency [6] | Potency [4] | Potency [5]

CCCCOC(O)CC (stereo not drawn)
inactive: Potency [1] | outcome [2] | Potency [3] | Potency [6] | Potency [8] | Potency [4] | Potency [7] | Potency [5]

CC(=O)SCc1ccco1
inactive: Potency [1] | outcome [2] | Potency [3] | Potency [6] | Potency [8] | Potency [4] | Potency [5]

CN(C)CCCNCCCN
inactive: Potency [1] | outcome [2] | Potency [3] | Potency [6] | Potency [4] | Potency [7] | Potency [5]

CCCCCCCCCCCCCCC1CO1 (stereo not drawn)
inactive: Potency [1] | outcome [2] | Potency [3] | Potency [6] | Potency [8] | Potency [4] | Potency [5]

Cc1cccc(Oc2ccccc2)c1
inactive: Potency [1] | outcome [2] | activity change, positive = activation [9] -65.1% | Potency [6] | Potency [4] | Potency [7] | Potency [5]

C=CC(=O)OCCOC(=O)CCC(=O)O
inactive: Potency [1] | outcome [2] | Potency [10] | Potency [6] | Potency [8] | Potency [4] | Potency [7] | Potency [5]
active: activity change, positive = activation [9] 67.1%

CC(C)(C)c1cc(CO)cc(C(C)(C)C)c1O
inactive: Potency [1] | outcome [2] | activity change, positive = activation [9] -33.2% | Potency [6] | Potency [4] | Potency [7] | Potency [5]

c1ccc(CNCc2ccccc2)cc1
inactive: Potency [1] | outcome [2] | Potency [3] | Potency [6] | Potency [8] | Potency [4] | Potency [5]

CCCCC(CC)COCCCN (stereo not drawn)
inactive: Potency [1] | outcome [2] | activity change, positive = activation [9] -26.6% | Potency [6] | Potency [4] | Potency [5]

C[Si](C)O[Si](C)(C)O[Si](C)(C)O[Si](C)C
inactive: Potency [1] | outcome [2] | Potency [3] | Potency [6] | Potency [8] | Potency [4] | Potency [7] | Potency [5]

CC(C)(C)C1CCCCC1O (stereo not drawn)
inactive: Potency [1] | outcome [2] | Potency [3] | Potency [6] | Potency [8] | Potency [4] | Potency [5]

Cc1cccc(OCCOc2cccc(C)c2)c1
inactive: Potency [1] | outcome [2] | activity change, positive = activation [9] 10.4% | Potency [6] | Potency [8] | Potency [4] | Potency [7] | Potency [5]

COc1ccc(OC)c(OC)c1
inactive: Potency [1] | outcome [2] | Potency [3] | Potency [6] | Potency [4] | Potency [7] | Potency [5]

O=S(=O)(O)c1ccc(O)c2ncccc12
inactive: Potency [1] | outcome [2] | Potency [6] | Potency [8] | Potency [4] | Potency [7] | Potency [5]

CCCC(C)C
inactive: Potency [1] | outcome [2] | Potency [3] | Potency [6] | Potency [4] | Potency [5]

CC[C@@H]1C[C@H](N(Cc2cc(C(F)(F)F)cc(C(F)(F)F)c2)C(C)=O)c2cc(C(F)(F)F)ccc2N1C(=O)OC(C)C
inactive: Potency [1] | outcome [2] | Potency [3] | Potency [6] | Potency [4] | Potency [7] | Potency [5]

CC(=O)c1ccc2c(c1)[C@H](NC(=O)c1ccc(F)cc1)[C@@H](O)C(C)(C)O2
inactive: Potency [1] | outcome [2] | Potency [3] | Potency [6] | Potency [8] | Potency [4] | Potency [7] | Potency [5]

N#CCc1cccc(C(F)(F)F)c1
inactive: Potency [1] | outcome [2] | Potency [3] | Potency [6] | Potency [8] | Potency [4] | Potency [5]

N[C@H]1C(O)O[C@H](CO)[C@H](O)[C@@H]1O (stereo partly drawn)
inactive: Potency [1] | outcome [2] | activity change, positive = activation [9] 1.03% | Potency [6] | Potency [8] | Potency [4] | Potency [5]

Oc1ccc(Cc2ccccc2)cc1
active: Potency [8] 36 µM
inactive: Potency [1] | outcome [2] | Potency [10] | activity change, positive = activation [9] 2.56% | Potency [6] | Potency [4] | Potency [7]

CCOc1cc(OCC)c(C(=O)CCC(=O)O)cc1OCC
inactive: Potency [1] | outcome [2] | Potency [3] | Potency [6] | Potency [8] | Potency [4] | Potency [5]

O=C(NS(=O)(=O)/C=C/c1cccs1)c1ccc(F)cc1Br
inactive: Potency [1] | outcome [2] | Potency [3] | Potency [6] | Potency [4] | Potency [7] | Potency [5]
